Assay outcomes deposited in PubChem BioAssay by National Center for Advancing Translational Sciences (NCATS).
Compounds with a hit are over-represented: about 13% of the library has one in this group of screens.
Pf growth 96h: Primary qHTS for delayed death inhibitors of the malarial parasite plastid, 96 hour incubation. P. falciparum luciferase reporter growth, 96 h. Potency, µM (highest dose often 28.7 µM), hits mostly inhibitors. hit rate 6.9% among 320,000
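Infected RBCs, 2% Hct / 0.05% parasitemia final; luciferase-reporter P. falciparum; cpd 96 h, 37 C, 5% CO2; luciferase detection reagent; luminescence.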
HCMV inh: qHTS Assay for inhibitors of the human cytomegalovirus (HCMV); HFF cells, HCMV-luciferase reporter, 72 h; stronger effect = lower value; hit rate 4.5% among 410,000; activity change, negative = inhibition, % at 57.5 µM; in the data active means activity change below about -60%; inconclusive means no clear call, values can overlap the other calls; inactive means above about -39%
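Two compound doses tested in HFFs infected with HCMV-luciferase, MOI 1 PFU/cell, 72 h at 37C. Lysate luminescence read with OneGlo; data normalized against buffer-only and 10uM Salinomycin inhibitor controls.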
Pf growth 48h: Primary qHTS for delayed death inhibitors of the malarial parasite plastid, 48 hour incubation; P. falciparum luciferase growth in erythrocytes, 48 h; Potency, µM (highest dose often 28.7 µM), usual class: inhibitors; hit rate 5.9% among 310,000
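Compounds are pin-transferred into medium, infected erythrocytes (2% hematocrit, 0.1% parasitemia final) are added, and plates sit one parasite generation at 37 C in 5% CO2. Detection reagent is then added and luminescence measured.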
HCV inh: qHTS Assay for Inhibitors of Hepatitis C Virus (HCV); Huh7.5.1 HCVcc-Cre infection, luciferase reporter, 44 h; hit rate 3.4% among 340,000; Potency, µM (doses to about 41.8 µM), hits mostly inhibitors
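Infectious HCV cell culture screen: compound-treated cells (1,000/well, pre-plated 4 h) are infected with HCVcc-Cre at roughly 0.5 moi and grown 44 h. Infection is quantified by luciferase signal after 15 min substrate incubation at room temperature.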
A number is an active result. Unless noted, the call rests on the fitted dose curve; in most records, active means well fitted inhibition curve with a large enough effect; inconclusive means small, poorly fitted or top-dose-only effect, or another doubt; inactive means no such curve, though single readings can be large or run the other way.

For CN(C)CCn1c(=N)n(CC(O)c2ccc(Cl)c(Cl)c2)c2ccccc21 (configuration not stated) the results were Pf growth 96h inactive, HCMV inh inactive, Pf growth 48h 0.74µM and HCV inh 7.1µM.
COc1cccc(CN2CC(C(=O)NCCCc3ccncc3)CCC2=O)c1 (configuration not stated) was read as Pf growth 96h 12µM, HCMV inh inactive and Pf growth 48h inactive.
Screening NC(=O)C1CCN(c2nc(-c3cccc(Br)c3)cs2)CC1 returned Pf growth 96h inactive and Pf growth 48h inconclusive.
For CN(C)CCN1C(=O)c2oc3ccccc3c(=O)c2C1c1ccc(F)cc1 (configuration not stated) the results were Pf growth 96h inconclusive, HCMV inh inactive, Pf growth 48h inconclusive and HCV inh inactive.
For CCOC(=O)C1=NN(c2ccc(C)cc2)CC1C(=O)OC (configuration not stated) the results were Pf growth 96h 5.9µM, HCMV inh inactive, Pf growth 48h inactive and HCV inh inactive.
CCC[C@H]1[C@@H](N(C)C)CC[C@@]23CCCN2C(=O)CCC[C@@H]13 was read as HCMV inh inactive.
Screening COc1ccccc1C(=O)c1cc2ccc(O)cc2oc1=O returned Pf growth 96h inactive, HCMV inh -62, Pf growth 48h inactive and HCV inh inactive.
Cc1ccc2c(c1)-c1nc(-c3ccccc3)cc(-c3ccccc3)c1CO2 was read as HCMV inh inactive.
Cc1cccnc1NC(=O)/C=C/c1ccc2c(c1)OCO2 was read as Pf growth 96h 10µM, HCMV inh inactive, Pf growth 48h inactive and HCV inh inactive.
CCc1cc2c(-c3ccccc3)cc(=O)oc2cc1OC(=O)c1cccs1 was read as Pf growth 96h inactive, HCMV inh inconclusive, Pf growth 48h inactive and HCV inh inactive.
Screening CN(CC(=O)Nc1cccc(F)c1)CC(=O)Nc1ccccc1[N+](=O)[O-] returned Pf growth 96h inactive, HCMV inh -87, Pf growth 48h inactive and HCV inh inconclusive.
Screening CCC1CCCCN1C(=O)CSc1nc(N)cc(N)n1 (configuration not stated) returned Pf growth 96h inactive, HCMV inh -65, Pf growth 48h inactive and HCV inh inactive.
`CC[C@@]12C(=O)N(c3cccc(F)c3)C(=O)N1[C@H](c1ccc(Br)cc1)[C@@H]1C(=O)N(C(C)(C)C)C(=O)[C@@H]12` gave Pf growth 96h inconclusive, HCMV inh inactive, Pf growth 48h inactive and HCV inh inactive.
Screening COc1ccccc1C(=O)O/N=C(\N)c1ccc(Cl)cc1 returned Pf growth 96h inactive, HCMV inh inactive, Pf growth 48h inactive and HCV inh inactive.
For CN1/C(=C\C(=O)Nc2ccc(Cl)cc2)C(C)(C)c2ccccc21 the results were Pf growth 96h inactive, HCMV inh inconclusive, Pf growth 48h inactive and HCV inh inactive.
`Cc1ccc(N(C(=O)CCC(=O)Nc2cc(C)on2)C(C(=O)NC2CCCC2)c2ccccc2)cc1` (configuration not stated) gave Pf growth 96h inactive, HCMV inh inactive, Pf growth 48h 12µM and HCV inh inconclusive.
For COc1ccc(OC)c(NC(=O)C2CC(=O)N(CCc3ccc(F)cc3)C2)c1 (configuration not stated) the results were HCV inh inactive.
`CC(=O)Nc1nc2cc(C(N)=O)ccc2s1` gave Pf growth 96h inconclusive, HCMV inh inactive, Pf growth 48h inactive and HCV inh inactive.
Screening COc1ccc(-c2nc3c4ccccc4n(CC(=O)Nc4cc(F)ccc4F)c(=O)n3n2)cc1 returned HCMV inh inactive.
CNC(=O)c1c2c(nc3ccc(Br)cc13)CCCC2 was read as Pf growth 96h inactive, HCMV inh inactive, Pf growth 48h inactive and HCV inh 25.1µM.
`O=C(Nc1ccc(-c2nnn(CC(=O)N3CCN(C(=O)c4ccco4)CC3)n2)cc1)c1ccc(F)cc1` gave Pf growth 96h inconclusive, HCMV inh inactive, Pf growth 48h inconclusive and HCV inh 10µM.
For COc1cccc(CNC(=O)Cc2c(C)c3ccc(OC)c(C)c3oc2=O)c1 the results were HCMV inh inactive.
Screening Cc1cccc(-c2oc3ccccc3c2-c2ccc3c(c2)OCO3)c1 returned Pf growth 96h 9.28µM, HCMV inh inactive, Pf growth 48h inconclusive and HCV inh inactive.
Screening O=C(CC1NCCNC1=O)Nc1ccccc1F (configuration not stated) returned HCMV inh inactive.
`COc1ccc(S(=O)(=O)N2CCCCCC2)cc1C(=O)N(C)Cc1ccc(Cl)cc1Cl` gave Pf growth 96h inconclusive, HCMV inh inactive, Pf growth 48h inconclusive and HCV inh 11.2µM.
Screening Cc1nnc(NC(=O)CCC(=O)NCc2cccs2)s1 returned Pf growth 96h inactive, HCMV inh inactive, Pf growth 48h inactive and HCV inh inactive.
Screening CSc1nsc(/C=C/Nc2ccc(F)cc2)c1C#N returned Pf growth 96h 6.6µM, HCMV inh inactive, Pf growth 48h inactive and HCV inh inactive.
`COCN(C#N)c1nc(N(C)C)nc(N(C)C)n1` gave Pf growth 96h inactive, HCMV inh inactive, Pf growth 48h inactive and HCV inh inconclusive.
`CCC(C)NC(=O)CSc1ccc(Cl)cc1` (configuration not stated) gave Pf growth 96h 3.3µM, HCMV inh inactive, Pf growth 48h inactive and HCV inh inactive.
For O=C(Nc1ccccc1Br)C1CCCN(S(=O)(=O)c2cccc3nsnc23)C1 (configuration not stated) the results were HCMV inh inactive.
O=C(COc1ccc(Cl)cc1)Nc1nc(-c2ccc(S(=O)(=O)N3CCOCC3)cc2)cs1 was read as Pf growth 96h inactive, HCMV inh inactive, Pf growth 48h inconclusive and HCV inh 11µM.
For COc1ccc2c(c1)[nH]c1c(=O)n(/N=C/c3ccc(OC)c(CN4CCCC4)c3)cnc12 the results were Pf growth 96h inconclusive, HCMV inh inactive, Pf growth 48h 4.1µM and HCV inh inconclusive.
For Cc1cc(Nc2ccccc2)nc2cc(O)ccc12 the results were Pf growth 96h inactive, HCMV inh inactive, Pf growth 48h 0.33µM and HCV inh inconclusive.
For COC(=O)c1cnc(Oc2ccc(NC(=O)NC(=O)c3c(OC)cccc3OC)cc2)cc1C(F)(F)F the results were Pf growth 96h inconclusive, HCMV inh -98, Pf growth 48h inconclusive and HCV inh inactive.
Screening CC1=CC(O)(c2ccccn2)P(=O)(c2ccccc2)C=C1C (configuration not stated) returned HCMV inh inactive.
For CCOc1ccc(CN(C)C(=O)c2cc(S(=O)(=O)N3CCCC3)ccc2C)cc1 the results were Pf growth 96h inconclusive, HCMV inh inactive, Pf growth 48h 11.7µM and HCV inh inconclusive.
For Fc1cccc(C2NN=C(c3ccccc3)S2)c1 (configuration not stated) the results were Pf growth 96h inactive, HCMV inh inactive, Pf growth 48h inactive and HCV inh inactive.
Screening CCC(C(=O)Nc1ccc(C(C)=O)cc1)n1c(C)c2cnn(-c3ccccc3)c(=O)c2c1C (configuration not stated) returned HCMV inh inactive.
Screening COc1cccc(NC(=O)CN(C)C(=O)c2ccc(N3CCCCC3)c([N+](=O)[O-])c2)c1 returned Pf growth 96h inconclusive, HCMV inh inactive, Pf growth 48h inconclusive and HCV inh inactive.
